From PubChem BioAssay (NCI)
This is part of a sample that, as a whole, favours compounds with a hit. Of some 83,000 tested, about 20% had one in any assay.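 Note: values are percent growth. 100 is the growth of untreated cells, values between 100 and 0 indicate rising inhibition; between -100 and 0 indicates cell death.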 A number with no mark means an inactive call. The source made the active and inactive calls. The calls were made as follows: active = growth percent below 10; inactive = the rest.

Test system: HL-60(TB) leukemia
Assay: NCI-60 one-dose screen, 48 h (100 = growth as untreated, 0 = no growth, -100 = all killed)
Details: 10 µM unless noted

SMILES | growth
O=C(O)c1cn(C2CC2)c2cc(N3CCN(C(=O)C[n+]4cccc5ccccc54)CC3)c(F)cc2c1=O | 99.1%
COc1ccc(-c2nc(-c3nc4cc(C)c(C)cc4[nH]3)cc3c2[nH]c2ccccc23)cc1 | -31.9% (active)
O=c1c2c3c(sc2n2c(-c4cc(-c5ccccc5)no4)nnc2n1Cc1ccccc1)CCCC3 | 72.8%
CCCCn1c(-c2ccc(C(=O)O/N=C(\N)c3ccc4ccccc4c3)cc2)nc(-c2ccccc2)c1-c1ccccc1 | 23.8%
C=C1SC(=Nc2ccccc2Cl)N(C(=O)c2sc3ccccc3c2Cl)C1(C)C | 1.29% (active)
COc1ccc(C(O)c2cc3c(N)c(C(=O)Nc4cccc(OC)c4)sc3nc2C)cc1 (stereo not given) | -55.9% (active)
COc1ccc(/C=C(\C#N)c2cc3ccccc3n2C(C)=O)cc1 | 83.2%
COc1ccc2c(c1)OC(N)=C(C#N)C2c1cc(OC)c(OC)c(OC)c1 (stereo not given) | -30.4% (active)
Cc1ccc(NC(=O)C2CCC(CN3CCN(C)CC3)CC2)cc1Nc1nccc(-c2cccnc2)n1 (stereo not given) | 110%
COc1cc(/C=C2\CN(S(=O)(=O)c3ccc(C)cc3)C/C(=C\c3cc(CN4CCCC4)c(O)c(OC)c3)C2=O)cc(CN2CCCC2)c1O | -33.6% (active)
C/C(=C\c1ccccc1)C(O)C(=O)c1nc2ccc([N+](=O)[O-])cc2[nH]c1=O (stereo not given) | 83%
COCCOCCOCc1n(Cc2ccc3ccccc3n2)c2ccccc2[n+]1Cc1ccc2ccccc2c1 | -68% (active)
O=C1/C(=C/c2ccccc2)CCC/C1=C\c1ccccc1 | 97.8%
CCC(=O)N1C/C(=C/c2ccc(Br)cc2)C(=O)/C(=C/c2ccc(Br)cc2)C1 | -26.2% (active)
CCNS(=O)(=O)c1ccc(C)cc1 | 72%
CCCCC(=O)Nc1ncc(Cc2ccccc2Cl)s1 | -7.94% (active)
CSc1nc2c(c(=O)[nH]1)C(c1ccc(C)cc1)C=C(C(=O)O)N2 (stereo not given) | 114%
C=C1C(=O)O[C@H]2[C@H]1CC/C(Cn1cc(Cc3c[nH]c4ccccc34)nn1)=C\CC[C@@]1(C)O[C@@H]21 | -49.1% (active)
C=CCc1cc(OC)c(OC)c(OC)c1 | 78.7%
Cc1ccc(NCN2C(=O)c3ccccc3C2=O)c(C)n1 | 97.8%

SMILES | growth
COc1ccc(-n2nc(C)c3c(Oc4ccc(NC(=O)Nc5c(Cl)cccc5Cl)cc4)ncnc32)cc1 | 100%
CCCCN(CCCC)CCCCCCCCC(O)c1cc2ccccc2c2ccccc12 (stereo not given) | 28.5%
O=C1C=CC(=O)N1Cc1ccco1 | 108%
COc1ccc2nc(-c3ccc(Cl)cc3)cc(-c3nnc(SC/C(=N/O)c4ccccc4)o3)c2c1 | 82%
Cc1c(/C=C/[N+](=O)[O-])ccc2c1[nH]c1ccccc12 | 67.3%
COC(=O)[C@]12CC[C@@H](C)[C@H](C)[C@@H]1C1=CC[C@@H]3[C@@]4(C)C[C@@H](O)OC[C@](C)(C=O)C4C(=O)C[C@@]3(C)[C@]1(C)CC2 (stereo not given in full) | -13.3% (active)
COC(=O)[C@]12CC[C@@H](C)[C@H](C)[C@@H]1C1=CC[C@@H]3[C@@](C)(CC#N)C4=C(C[C@@]3(C)[C@]1(C)CC2)OC[C@]4(C)C=O | -10.8% (active)
O=S(=O)(Nc1ccc(OC(F)F)cc1)c1ccc(-c2cnc(C3CC3)o2)cc1 | 64.7%
C[C@H]1C[C@@H](n2cnc3c(N)nccc32)[C@H](O)[C@@H]1O | 80.5%
CCCN(CCC)CN(CCC)CCC | 93.5%
Fc1ccc2nc(-c3ccc(-c4noc(-c5ccc(Cl)cc5)n4)cc3)[nH]c2c1 | 88.7%
CCOC(=O)Nc1ccc(-c2ccc3c(c2)NC(=O)/C3=C\c2ccc[nH]2)cc1 | 98.5%
C=CCn1c(SCC(=O)Nc2ccc(C(=O)/C=C/c3ccc(Cl)cc3)cc2)nnc1-c1ccccc1 | 80.9%
Clc1cccc(Cc2cn3cc(-c4ccccc4)nc3s2)c1 | 66.1%
Cc1cc(C)cc(NC(=O)Cn2nncc2CN2C(=O)CSC2=O)c1 | 97.9%
FC(F)(F)c1[nH]ncc1-c1nc2ccc3[nH]ncc3c2c2c1CCCC2 | -32.3% (active)
CCCCCCCCCCCCCCCCCC1=NC(C)(C)CN1CC(C)O (stereo not given) | 61%
CCN(CC)S(=O)(=O)c1ccc(S(=O)(=O)N2CCC[C@@H](C(=O)N3CCN(C(=O)OC(C)(C)C)CC3)C2)cc1 | 70.5%
C=C1C(=O)O[C@H]2[C@H]1CC/C(COC(=O)NCc1c[nH]c3ccc(F)cc13)=C\CC[C@@]1(C)O[C@@H]21 | -32.4% (active)
N/C(=N\c1nc2ccccc2[nH]1)NC(=O)Cc1cccc2ccccc12 | 82.4%
